Measured values as given in PubChem BioAssay (EPA / NIEHS).
Values joined by “and” are separate entries in the source; they are usually repeats but may differ in a detail not shown here. Equal values may be shown once. Active and inactive are the calls of the source. The calls were made as follows: active = hit-call score of the fitted dose curve at least 0.9, where 1 is the maximum; inactive = score below 0.9.

Test: BSK_4H_SRB: Viability Assessment in the BioMAP Diversity Plus: 4H Assay (AID 2283027);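 also: cells exposed to compound for 24 h before staining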;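 as to AC50: curves fitted both ways versus DMSO so AC50 may be loss or gain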
Details: primary human endothelial cells (HUVEC)
Protocol: BSK_4H is a cell-based, multiplexed-readout assay that uses umbilical vein endothelium, a human vascular primary cell, with measurements taken at 24 hours after chemical dosing in a 96-well plate.BSK_4H_SRB is an assay component measured in the BSK_4H assay. It measures […] related to cell death using Sulforhodamine staining technology.Data from the assay component BSK_4H_SRB was analyzed into 1 assay endpoint. This assay endpoint, BSK_4H_SRB, was analyzed with bidirectional fitting relative to DMSO as the negative control and baseline of activity. Using a type of viability reporter, gain or loss-of-signal activity can be used to understand changes in the signaling. Furthermore, this assay endpoint can be referred to as a primary readout, because this assay has produced multiple assay endpoints where this one serves a signaling function. To generalize the intended target to other relatable targets, this assay endpoint is annotated to the cell morphology intended target family, where the subfamily is cell conformation.
The levels of cell surface (or secreted, indicated by the prefix "s") biomarker endpoints were measured by ELISA. Overt cytotoxicity to cells in confluent adherent cultures (all systems other than the BT system) was assessed by measuring total protein levels using sulforhodamine B (SRB) staining in parallel cultures at the time of biomarker measurements, indicated as SRB endpoints. For proliferation assays for adherent cell types, individual cell types are cultured at sub-confluence and relative cell numbers quantified by SRB staining at time points optimized for each system (48 h: 3C and CASM3C systems; 72 h: BT and HDF3CGF systems; 96 h: SAg system). SRB was performed by staining cells with 0.1% SRB after fixation with 10% TCA and reading wells at 560 nm.Viability and proliferation of PBMC (T cells) was quantified by Alamar Blue reduction for the SAg and BT systems. For PBMC viability (referred to as PBMC Cytotoxicity within the assay endpoint names), cells were plated (75,000/well in a 96-well plate) and then chemical samples added for 1 h before addition of activators, SEB and TSST-1 (20 ng/mL final concentration each). Cells were incubated for 90 h. Then, Alamar Blue (20 uL/well) (Invitrogen, Cat DAL1100) was added for 6 h, and the plates were read with a fluorescence microplate reader at 546/580 nm (excitation/emission). For PBMC proliferation, cells were plated and activated as above but incubated for only 16 h prior to addition of Alamar Blue. Plates were read after 6 h.

Row | Structure (SMILES) | outcome | AC50
1 | CCCCCCCCCCCCCCCC(=O)OC/C=C(C)/C=C/C=C(C)/C=C/C1=C(C)CCCC1(C)C | inactive | 
2 | Cc1cc(CCC(=O)OCCOCCOCCOC(=O)CCc2cc(C)c(O)c(C(C)(C)C)c2)cc(C(C)(C)C)c1O | inactive | 
3 | CCCCOC(=O)CCCCCCCC(=O)OCCCC | inactive | 
4 | CCC(C)c1cc([N+](=O)[O-])cc([N+](=O)[O-])c1OC(=O)OC(C)C (stereo not given) |  | 13.9 µM (active)
5 | CC(C=O)Cc1ccc(C(C)(C)C)cc1 (stereo not given) |  | 30.1 µM (active)
6 | CCCCCCC(CO)CCCC (stereo not given) | inactive | 
7 | C=C(C)[C@H]1CC=C(C)C(=O)C1 | inactive | 
8 | C=C(C)C(=O)OCCOCCOCCOCCOC(=O)C(=C)C | inactive | 
9 | Clc1cc(Cl)c(-c2c(Cl)c(Cl)cc(Cl)c2Cl)cc1Cl |  | 18.8 µM (active)
10 | COc1ccc(OC)c(N=Nc2c(O)ccc3ccccc23)c1 | inactive | 
11 | O=C1OC[C@H](Cc2cccc(O)c2)[C@H]1Cc1cccc(O)c1 | inactive | 
12 | CC(=O)Nc1ccc(C(=O)CCl)cc1 |  | 6.69 µM (active)
13 | CC=Cc1ccc(OCC)c(O)c1 | inactive | 
14 | C=C(C)C(=O)OCC(CC)(COC(=O)C(=C)C)COC(=O)C(=C)C |  | 9.41 µM (active)
15 | CCCCCC(C=O)=Cc1ccccc1 |  | 34.1 µM (active)
16 | C1=CC2C3C=CC(C3)C2C1 (stereo not given) | inactive | 
17 | CN(c1nccc(=O)[nH]1)C1CCN(c2nc3ccccc3n2Cc2ccc(F)cc2)CC1 | inactive | 
18 | O=C(Nc1ccc2c(O)c(N=Nc3ccc(N=Nc4ccc(S(=O)(=O)O)cc4)cc3)c(S(=O)(=O)O)cc2c1)c1ccccc1 | inactive | 
19 | CS(=O)(=O)c1ccc(C2=C(c3ccccc3)C(=O)OC2)cc1 | inactive | 
20 | C=CC(C)(O)CCC=C(C)C (stereo not given) | inactive | 

Row | Structure (SMILES) | outcome | AC50
21 | CC(=O)C1(C)CC2=C(CCCC2(C)C)CC1C (stereo not given) |  | 6.99 µM (active)
22 | O=CN1CCOCC1 | inactive | 
23 | CS(=O)(=O)OCCCCOS(C)(=O)=O | inactive | 
24 | Oc1c(Cl)cc(Cl)c(Cl)c1Cc1c(O)c(Cl)cc(Cl)c1Cl |  | 6.35 µM (active)
25 | CN(C)C(=S)SC(=S)N(C)C |  | 19.9 µM (active)
26 | C=C(C)C(=O)OCCOCCOCCOC(=O)C(=C)C | inactive | 
27 | CC(C)(C)CC(C)(C)c1ccc(OCCOCC[N+](C)(C)Cc2ccccc2)cc1 |  | 5.82 µM (active)
28 | CCN(CC)C(=O)N(CC)CC | inactive | 
29 | CSCCC=O | inactive | 
30 | c1ccc2cc(Nc3ccc(Nc4ccc5ccccc5c4)cc3)ccc2c1 | inactive | 
31 | C[C@@H]1CCN(C(=O)[C@H](CCCN=C(N)N)NS(=O)(=O)c2cccc3c2NC[C@H](C)C3)[C@@H](C(=O)O)C1 | inactive | 
32 | c1ccc(CCc2ccccc2)cc1 |  | 31 µM (active)
33 | CN(C)C(=O)Nc1ccc(Oc2ccc(Cl)cc2)cc1 | inactive | 
34 | O=C1c2ccccc2C(=O)c2c(O)ccc(O)c21 | inactive | 
35 | CC(CN=Cc1ccccc1O)N=Cc1ccccc1O (stereo not given) | inactive | 
36 | CC(=O)c1c(C)c([N+](=O)[O-])c(C(C)(C)C)c([N+](=O)[O-])c1C | inactive | 
37 | CC1(C)CCC[C@]2(C)[C@H]3CCO[C@]3(C)CC[C@@H]12 |  | 32.1 µM (active) and 33.9 µM (active)
38 | COc1ccc(CCN2CCC(Nc3nc4ccccc4n3Cc3ccc(F)cc3)CC2)cc1 |  | 2.49 µM (active)
39 | O=C1OC2(c3ccccc31)c1ccc(O)c(Br)c1Oc1c2ccc(O)c1Br | inactive | 
40 | COc1cc(Cl)c(OC)cc1N | inactive | 
